Test results from patent US20210230599, “STEM-LOOP COMPOSITIONS AND METHODS FOR INHIBITING INTERLEUKIN-8” (VITRISA THERAPEUTICS, INC., published 2021).

Molecular target: Interleukin-8 (IL8, CXCL8), C-terminal His-tagged (Homo sapiens, UniProt P10145 SEQ:1-72)
Assay: competition; competition TR-FRET
Settings: tags: C-terminal 6xHis (Sino Biological); ssRNA; 2'-F G, 2'-OMe A/C/U, 5' C6NH2, 3' idT
Protocol: Activity of each of these variants were tested using a time resolved competition TR-FRET assay in which the labeled parent Aptamer 3 was competed with increasing concentrations of unlabeled variants for binding to IL8 (FIG. 14). Briefly, 2-fold dilutions of thermally equilibrated aptamers were made in TR-FRET Buffer (50 mM MOPS, pH 7.4, 125 mM NaCl, 5 mM KCl, 50 μM CHAPS, 0.1 mg/mL BSA, 1 mM CaCl₂, and 1 mM MgCl₂). 5 μL of aptamer or control solution was added to 5 μl mix of 10 nM C-terminal His-tagged-IL8, 60 nM ALEXA FLUOR® 647-labeled Aptamer, and 5 nM anti-His-Eu (Perkin Elmer) in a black wall low volume 384 well plate (Greiner). For control, 5 μl of 1000-fold excess of unlabeled parent aptamer or 5 μl TR-FRET buffer alone was added to the mix of ALEXA FLUOR® 647-labeled aptamer, His-IL8, and anti-His-Eu. The plate was covered with a plate seal and subsequently incubated in the dark for 1 hour at room temperature. The plate was read on a Biotek CYTATION™ 5 plate reader. […]
To better understand the sequence requirements and confirm the stem structures of members of the Aptamer 8 family as determined from sequence covariation analysis from both the primary and secondary (degenerate) selections, a series of variants which included mutations and deletions to the predicted stems (Tables 45 and 46) were synthesized and screened. […]

How did the binding signal turn out when CGGCGGGAAAUGUGAGAUGGGUUGCCG was run?
The binding signal was about 2.5 fold worse than Aptamer 8.

For CGGUGGGAAAUGUGAGAUGGGUUACCG, which binding signal is on record?
Its binding signal is about 2.5 fold worse than Aptamer 8.
